The panel holds about 83,000 compounds, 20% with a hit somewhere; the sample as a whole holds those more often.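 Values shown are percent growth following 48 h exposure of cells in 96-well plates to a single concentration of compound; below 10 was considered active.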 Calls of active or inactive are those of the source.
How the values were obtained:
Experiment in all cases: NCI-60 one-dose screen, 48 h (100 = growth as untreated, 0 = no growth, -100 = all killed)
Settings in all cases: 10 µM
[1] = test system: NCI-H23 lung
[2] = test system: NCI-H226 lung
[3] = test system: NCI-H322M lung
[4] = test system: HOP-62 NSCLC
[5] = test system: NCI-H460 lung
[6] = test system: HOP-92 NSCLC
[7] = test system: NCI-H522 lung
[8] = test system: A549/ATCC NSCLC
[9] = test system: 786-0 renal
[10] = test system: COLO 205 colon

Measured: growth

COc1ccc(/C(CSc2nnc(-c3c[nH]c4ccccc34)n2-c2ccccc2)=N/O)cc1
inactive: [1] 41.6% | [2] 18.2% | [3] 36.4% | [4] 45% | [5] 17.3% | [6] 28.2% | [7] 36.5% | [8] 34.2% | [9] 59.7% | [10] 36.3%

Cn1c(O)c(N=Nc2nc(-c3cc4ccccc4oc3=O)cs2)c2cc(Br)ccc21
inactive: [1] 51.2% | [2] 52% | [3] 84.4% | [4] 12.1% | [5] 92% | [7] 57.9% | [8] 97.8% | [10] 136%
active: [6] -14.7% | [9] -12%

CCN1CCN(Cc2ccc(C(=O)Nc3cccc(-c4cn(-c5ccc6oc(=O)ccc6c5)nn4)c3)cc2C(F)(F)F)CC1
active: [1] -100% | [2] -82.1% | [3] -100% | [4] -99.5% | [5] -100% | [6] -18% | [7] -100% | [8] -100% | [9] -100%
inactive: [10] 48.1%

CN(C(=O)c1ccc(C(F)(F)F)cc1C(F)(F)F)c1sc2c(c1C#N)CCC(=O)C2
inactive: [1] 50% | [2] 102% | [3] 93.6% | [4] 92% | [5] 113% | [6] 80.6% | [8] 94.4% | [9] 85.2% | [10] 112%
active: [7] -59.7%

O=C(CS(=O)(=O)c1oc(-c2ccc(Cl)cc2)nc1S(=O)(=O)c1ccccc1)N1CCCC1
active: [6] -73% | [7] -89.3% | [9] -44.3% | [10] -91%
inactive: [1] 17.1% | [2] 71.9% | [3] 83.9% | [4] 93.5% | [5] 73.3% | [8] 79.1%

Cn1cc(-c2cc(N)n3nc(-c4c[nH]c5ccc(Br)cc45)cc3n2)c2cccnc21
active: [1] -84% | [2] -71.2% | [3] -42% | [4] -89.6% | [5] -35.7% | [6] -67.7% | [7] -82.8% | [8] -80% | [9] -80.2% | [10] -85.8%

CCNCCCn1c2c(c3cc(OC)c(OC)cc3c1=O)C(=O)c1cc3c(nc1-2)OCO3
active: [1] -27.2% | [2] -79.7% | [5] -24.7% | [9] -71.7%
inactive: [3] 35.2% | [4] 11.7% | [6] 44.4% | [7] 35.8% | [8] 21.1% | [10] 25.7%

CC(=O)c1ccc(Nc2nc(SC(C)C)nc(-c3ccccc3)c2C#N)cc1
inactive: [1] 22.4% | [3] 24.2% | [5] 20.2% | [7] 64.6% | [8] 57.3% | [10] 74.7%
active: [2] -25.1% | [4] -27.8% | [6] -15.8% | [9] -56.6%

COc1ccc(C(=O)NC(=S)N2CCN(c3ncnc4c3cnn4-c3ccccc3)CC2)cc1
inactive: [1] 60% | [3] 66.8% | [4] 31.9% | [5] 55.8% | [6] 32% | [7] 41.2% | [8] 58.8% | [9] 82.8% | [10] 79.7%
active: [2] 9.11%

COc1ccc2nc(Cl)c(-c3cc(-c4ccccc4)nc(N)n3)cc2c1
inactive: [1] 37.7% | [2] 27.1% | [3] 60.7% | [4] 40.8% | [6] 48.5% | [7] 46.8% | [8] 72.7% | [10] 53.7%
active: [5] 3.53% | [9] 4.34%

O=c1c2ccccc2nc(COc2ccccc2)n1/N=C/c1ccc(N2CCOCC2)cc1
active: [6] -1.3%
inactive: [1] 59.2% | [2] 37.9% | [3] 66.6% | [4] 18.4% | [5] 66.2% | [7] 33.6% | [8] 73.7% | [9] 45.5% | [10] 80.8%

O=C(Cn1nc(-c2ccccc2)ccc1=O)NN1C(=O)c2ccccc2C1=O
inactive: [1] 105% | [2] 101% | [3] 117% | [4] 102% | [5] 99.7% | [6] 125% | [7] 77.5% | [8] 108% | [9] 103% | [10] 131%

Cc1ccc(C(=O)CSc2nnc(-c3c[nH]c4ccccc34)n2-c2ccccc2)cc1
active: [2] -41.3% | [4] 7.8% | [6] -7.56% | [7] 1.43% | [9] -35.4%
inactive: [1] 17.3% | [3] 74.9% | [5] 29.3% | [8] 53.3% | [10] 75%

Reference: PubChem BioAssay (NCI)
